Most compounds without a hit are left out; they make up all but 3.7% or so of the library.
Bead autofluor: counter-screen for toxin protease inhibitors: compound fluorescence. AID 624483. compound autofluorescence counterscreen, microsphere flow cytometry; active compounds read high. 360,000 tested, 3.1% active. fluorescence intensity (no concentration beside the values); in the data active = fluorescence intensity above about 16000; inconclusive = no clear call, values can overlap the other calls
BoNT-F LC inh: BoNT F light chain protease inhibition. inhibition, % at 10 µM. AID 588497. Multiplex microsphere protease cleavage assay, flow cytometry. 360,000 tested, 0.22% active; in the data active = inhibition above about 35%, passing the limit was not always enough; inconclusive = no clear call, values can overlap the other calls; also: plate controls were buffer without enzyme for full effect and enzyme alone for no effect
BoNT-A LC inh2: inhibitors of Botulinum neurotoxin A light chain protease; multiplex microsphere protease substrate cleavage, flow cytometry; inhibition, % at 10 µM; 360,000 tested, 0.17% active; AID 588499; also: plate controls were buffer without enzyme for full effect and enzyme alone for no effect
MazF activator: MazEF (E. coli) toxin RNase activation; FAM/BHQ RNA-DNA oligo cleavage fluorescence, 5 h; P0AE70; 350,000 tested, 0.32% active; activation, % at 20 µM; AID 504720; in the data active = activation above about 50%
Anthrax LF prot: inhibitors of Bacillus anthracis lethal factor protease | multiplex microsphere protease cleavage assay, LF | 360,000 tested, 0.12% active | P15917 | inhibition, % at 10 µM; also: plate controls were buffer without enzyme for full effect and enzyme alone for no effect
Target sequence (P15917 whole entry, looked up): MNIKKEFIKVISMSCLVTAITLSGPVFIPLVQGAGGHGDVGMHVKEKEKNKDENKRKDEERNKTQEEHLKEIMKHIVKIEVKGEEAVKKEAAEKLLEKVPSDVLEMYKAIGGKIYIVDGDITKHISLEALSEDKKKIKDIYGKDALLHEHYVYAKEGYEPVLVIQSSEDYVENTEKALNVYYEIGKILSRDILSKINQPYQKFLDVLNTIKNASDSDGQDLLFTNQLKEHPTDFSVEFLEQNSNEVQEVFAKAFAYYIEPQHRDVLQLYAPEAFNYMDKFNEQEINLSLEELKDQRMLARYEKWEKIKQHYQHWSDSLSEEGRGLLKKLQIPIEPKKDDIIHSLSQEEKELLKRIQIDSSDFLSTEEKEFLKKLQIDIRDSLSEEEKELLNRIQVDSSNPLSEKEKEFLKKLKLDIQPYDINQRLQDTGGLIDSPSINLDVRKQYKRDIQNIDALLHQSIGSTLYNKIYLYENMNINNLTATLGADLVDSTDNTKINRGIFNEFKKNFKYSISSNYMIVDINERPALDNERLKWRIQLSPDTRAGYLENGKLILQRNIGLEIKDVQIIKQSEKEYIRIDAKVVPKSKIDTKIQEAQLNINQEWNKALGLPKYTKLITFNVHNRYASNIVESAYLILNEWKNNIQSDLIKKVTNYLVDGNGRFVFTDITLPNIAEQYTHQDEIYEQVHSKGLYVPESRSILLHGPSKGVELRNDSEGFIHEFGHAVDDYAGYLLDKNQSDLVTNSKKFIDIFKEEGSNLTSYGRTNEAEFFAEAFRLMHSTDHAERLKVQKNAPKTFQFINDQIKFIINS
Numbers without * were called inactive; u = inconclusive; x = not tested or not shown. Rule as the data show it, unless noted: active = inhibition above about 30%; inconclusive = no clear call, values can overlap the other calls; inactive = below that.

SMILES | Bead autofluor | BoNT-F LC inh | BoNT-A LC inh2 | MazF activator | Anthrax LF prot
COc1ccc(/C=C(\C#N)C(=O)NCCc2ccccc2)cc1OCc1ccccc1 | 2081 | -5 | 0 | 84* | -2
CCOc1ccc(-n2c(=S)sc3c(=O)[nH]c(SCC(=O)NCc4ccco4)nc32)cc1 | 20051* | 4 | u | -2 | 0
O=C(COC(=O)c1ccc(F)cc1F)Nc1ccc(S(=O)(=O)N2CCOCC2)cc1 | 3606 | -2 | 0 | 6 | -1
CCc1ccc(-c2nc(CN3CCC(C(=O)NCc4ccc(F)cc4)CC3)c(C)o2)cc1 | 24227* | -8 | u | -17 | -3
CC1(C)NC(=O)N(CN2C(=O)NC(C)(C)C2=O)C1=O | 9110 | 0 | 0 | 7 | -14
COc1ccc(C(=O)COC(=O)CSCc2c(C)noc2C)cc1OC | 22438* | 1 | 2 | -2 | 2
CCOc1ccccc1-n1c(SCC(=O)N2CCCC2)nnc1-c1ccc(O)cc1 | 10502 | -1 | -1 | -11 | 0
CC(=O)NCCn1c(SCc2ccccc2F)nc2ccccc2c1=O | 10877 | -9 | -2 | 3 | 0
COc1cc2nc(SCc3ccc(C(F)(F)F)cc3)n(Cc3cccs3)c(=N)c2cc1OC | 8413 | 6 | 0 | 2 | -16
N#Cc1nc(-c2ccc(Cl)cc2)oc1NCc1cccc2c1OCO2 | 19143* | -2 | 1 | 8 | -1
CCS(=O)(=O)Nc1cccc(C2=NN(S(C)(=O)=O)C(c3ccccc3)C2)c1 (stereo not drawn) | 7796 | 8 | -1 | 7 | 0
COc1ccc(-c2ccc(N3C(c4cc(OC)cc(OC)c4)=Cc4ccc(OC)cc4C3CC(C)=O)cc2)cc1 (stereo not drawn) | 5554 | 5 | 10 | x | 4
O=C(O)CCC(=O)N1CCN(c2nc(-c3ccccc3)c3ccccc3n2)CC1 | 3212 | 10 | -2 | 0 | -6
COc1ccccc1-c1cc(-c2cc(Cl)ccc2O)n[nH]1 | 22763* | 1 | 1 | -2 | 2
CCN(CC)C(=O)Oc1ccccc1NC(C)=O | 20729* | -4 | u | 2 | 0
CN(c1ccc(C(=O)NCCc2ccccc2)cc1)S(C)(=O)=O | 20035* | 0 | 2 | 14 | 0
COc1ccc(-c2ccc(-c3noc(-c4ccccc4OC)n3)c(OC)n2)cc1 | 3286 | -1 | 0 | 61* | 4
O=c1ccnc(SCc2ccccc2Cl)[nH]1 | 16496* | 0 | 0 | -1 | 1
CCOc1ccccc1CNC(=O)C1CCN(c2nnc(C)c3c(C)n(-c4ccc(C)cc4)nc23)CC1 | 12373 | 11 | -2 | 30 | 4
C=CCNc1nc(N2CCOCC2)c(C#N)c2c1CN(C)CC2 | 11311 | -2 | 0 | 54* | -6
O=S1(=O)C[C@H](N2CCC(Cc3ccccc3)CC2)[C@@H](COCc2ccccc2)N1 | 5510 | 2 | 0 | x | -6
Cc1cc(C(F)F)n2nc(C(=O)Nc3ccccc3Br)nc2n1 | 20530* | 0 | 0 | -5 | -4
CC(=O)C(N=Nc1ccccc1)(Sc1nnc(-c2ccccc2)n1-c1ccccc1)C(C)=O | 22141* | -3 | -2 | -1 | 1
COc1cccc(Cn2cnc3c(N)c(C)c(C)cc32)c1 | 3394 | 2 | -1 | 0 | -2
COc1ccccc1-c1cc(C(=O)NCCc2ccccc2)no1 | 3860 | -28 | -2 | 0 | -2
SMILES | Bead autofluor | BoNT-F LC inh | BoNT-A LC inh2 | MazF activator | Anthrax LF prot
CCn1c(SCC(=O)Nc2ccccc2C(=O)OC)nnc1-c1ccoc1C | 4111 | -5 | 0 | 2 | -2
Cc1ccc(C(=O)N/C(N)=N/c2nc3ccccc3o2)cc1 | 2362 | 5 | 1 | 15 | 7
C[C@@H]1CN([C@H](C)CO)C(=O)c2cc(Br)cnc2O[C@@H]1CN(C)C(=O)C1CCOCC1 | 4359 | -9 | -1 | 2 | -6
O=C(Nc1ccc2c(c1)OCCO2)C1c2ccccc2OCC(=O)N1CC(F)(F)F (stereo not drawn) | 4228 | -2 | 0 | x | -4
CCOC(=O)C1=C(C)NC2=C(C(=O)CC(C)(C)C2)C1c1cccc(C)n1 (stereo not drawn) | 20812* | -2 | -1 | 1 | -1
COCCNC(=O)C1(C)CCCN(Cc2ccc(-c3ccccc3)o2)C1 (stereo not drawn) | 3043 | -8 | 0 | x | -5

Screens from PubChem.
